# From PubChem BioAssay (EPA / NIEHS)
# Records with an inconclusive call do not appear. Activity calls are given as the source filed them. The calls were made as follows, unless noted: active = hit-call score of the fitted dose curve at least 0.9, where 1 is the maximum; inconclusive = response in the unintended direction; inactive = score below 0.9.
# How the values were obtained:
# [1] = STM_H9_CystineISnorm_perc: Stemina devTOX quickPredict H9 human embryonic stem cell (hESC)-based Assay for Cystine (CYSS) Metabolite Biomarker, Normalized (AID 2283713; active = hit-call score of the fitted dose curve at least 0.9, where 1 is the maximum; inactive = score below 0.9)
# Summary of the method: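 Cells are held undifferentiated and treated for 72h, receiving fresh medium with compound every 24h. Cystine secreted during the final day is quantified by UPLC-HRMS against a labeled spike-in, then expressed relative to the DMSO vehicle median.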
# [2] = STM_H9_OrnCyssISnorm_ratio: Stemina devTOX quickPredict H9 human embryonic stem cell (hESC)-based Assay for Ornithine (ORN):Cystine (CYSS) Ratio (AID 2283714)
# Summary of the method: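 H9 hESC, 72h, q24h re-dose; last-day media → acetonitrile deproteinization → UPLC-HRMS. ORN:CYSS ratio from isotope-normalized EIC areas, vs 0.1% DMSO; MTX references on each plate.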
# [3] = CEETOX_H295R_MTT_cell_viability: Viability Assessment in the CeeTox HT-H295R MTT Assay (AID 2283718; active = hit-call score of the fitted dose curve at least 0.9, where 1 is the maximum; inactive = score below 0.9;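 as to AC50: curve fitted both ways so AC50 may mark viability loss or gain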)
# Summary of the method: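 H295R cells prestimulated 48 h with 10 uM forskolin, then exposed 48 h to test chemical (0.1% DMSO final). Viability by MTT (0.5 mg/ml, 4 h, 37 C), absorbance 570/650 nm; percent change versus DMSO, bidirectional fit.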
# [4] = Tanguay_ZF_120hpf_ActivityScore_legacy: (Legacy) Oregon State University Tanguay Lab 120 Hour Post-fertilization zebrafish Assay Score for Activity (AID 2283742);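 as to AC50: dechorionated Tropical 5D wild-type zebrafish embryos held singly per well; static exposure from 6 hpf until 120 hpf at 28 °C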
# Summary of the method: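 In this whole-embryo screen, dechorionated zebrafish were exposed from 6 hpf until 120 hpf at 28C under a 0.64% DMSO vehicle. Developmental malformations and death were recorded by brightfield microscopy as binary endpoints.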
# [5] = ACEA_AR_agonist_AUC_viability: ACEA Biosciences xCELLigence Real-Time Cell Analysis on Androgen Receptor Agonism for Viability (AID 2283775);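 as to AC50: viability read 80 hours after compound addition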
# Summary of the method: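 22Rv1 cells; impedance growth kinetics; 8-pt 1:4 dilutions from 100 uM top final, ≤0.5% DMSO; n = 2; 80 h read; AUC viability, loss-of-signal vs DMSO.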
# [6] = ACEA_AR_antagonist_AUC_viability: ACEA Biosciences xCELLigence Real-Time Cell Analysis on Androgen Receptor Antagonism for Viability (AID 2283776);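 also: 22Rv1 human prostate cancer cells growing on impedance electrode plates; area under impedance growth curve at 80 h after dosing as viability; hits lower the growth signal relative to DMSO meaning cytotoxicity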
# Summary of the method: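 22Rv1 prostate cells, continuous dosing up to 100 uM final (0.5% DMSO max), duplicate plates. Growth measured by impedance; AUC at 80 h, loss of signal vs DMSO.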
# [7] = ArunA_CellTiter_hNC: Viability Assessment in the ArunA Biomedical's Oris Neural Crest (hNC) Cell Migration Assay (AID 2283752)
# Summary of the method: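 Seed 60,000 hNC cells per well onto Matrigel in basal growth medium containing LIF and bFGF. Incubate 16 h at 37C. Replace with test medium containing chemical for 72 h, then assess viability by CellTiter Aqueous One.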
# [8] = ArunA_Migration_hNP: ArunA Biomedical's Oris Neuroprogenitor (hNP) Cell Migration Assay (AID 2283754)
# Summary of the method: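 Readout is calcein-AM fluorescence (ex494/em517) of cells migrating into the detection zone, relative to DMSO. hNP1 cells (H9-derived) grown on Matrigel behind stoppers 16 h, then stoppers pulled and chemical applied 72 h; cytochalasin D as control.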
# [9] = ArunA_Migration_hNC: ArunA Biomedical's Oris Neural Crest (hNC) Cell Migration Assay (AID 2283755)
# Summary of the method: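 Calcein-AM fluorescence (ex494 nm/em 517 nm) in the stopper-defined detection zone quantifies migration of hNC cells after 72 h chemical exposure; 60,000 cells/well plated on Matrigel with LIF and bFGF, 16 h pre-incubation. DMSO baseline.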
# [10] = ArunA_NOG_NucleusCount: ArunA Biomedical's Neurite Outgrowth (NOG) Assay for Nucleus Count (AID 2283756)
# Summary of the method: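 Viable neuron count, from Hoechst nuclei passing size and intensity gates, imaged at 20x on differentiated H9-derived human neurons. Exposure lasted 48 h from seeding; activity was scored relative to DMSO.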
# [11] = ArunA_NOG_NeuriteLength: ArunA Biomedical's Neurite Outgrowth (NOG) Assay for Neurite Length (AID 2283757)
# Summary of the method: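 Total neurite length per neuron, from traced βIII-tubulin-labelled processes longer than 10 um on viable Hoechst-gated cells, was scored as decrease from DMSO. Cells were hESC (H9)-derived neurons given 48 h chemical exposure immediately after seeding.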
# [12] = ArunA_NOG_NeuritesPerNeuron: ArunA Biomedical's Neurite Outgrowth (NOG) Assay for Neurites Per Neuron (AID 2283758)
# Summary of the method: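 Differentiated human H9-derived neurons exposed to chemicals for 48 h from seeding, then stained with Hoechst and βIII-tubulin/DyLight 488. Automated imaging counted neurites (processes >10 um) per valid neuron; loss of signal versus DMSO scored.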
# [13] = ArunA_NOG_BranchPointsPerNeurite: ArunA Biomedical's Neurite Outgrowth (NOG) Assay for Branch Points Per Neurite (AID 2283759)
# Summary of the method: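 Automated image analysis traced neurites (processes >10 um) from valid cell bodies after Hoechst and βIII-tubulin staining. hNN cells from H9 embryonic stem cells, 48 h exposure. Fitted bidirectionally against DMSO.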
# [14] = biological target: Luciferin 4-monooxygenase (Photinus pyralis) (UniProt P08659); assay: CCTE_Simmons_QuantiLum_inhib_2: CCTE's Firefly Luciferase Inhibition Assay, Simmons Lab (AID 2283767);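 as to AC50: potency for inhibitors that lower luciferase luminescence relative to DMSO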
# Summary of the method: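 First, 5 ng purified luciferase in phosphate buffer with BSA is dispensed per well. Next, test chemicals (5 nM to 87.5 uM final, 0.5% DMSO) are added and incubated 30 min at 37C in darkness. Finally, luciferin reagent is injected and luminescence read kinetically.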
# [15] = test system: zebrafish Androgen Receptor (AR), gene 100005148; assay: ATG_zfAR_XSP1: Attagene TRANS-FACTORIAL Multi-Species (XSP1) HepG2 Assay for zebrafish Androgen Receptor (AR) (AID 2283771)
# Summary of the method: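 Gain-of-signal versus DMSO was measured as reporter transcripts quantified by RT-PCR, fluorescent labelling and capillary electrophoresis after 24 h chemical exposure. The cells were HepG2 expressing a chimeric zebrafish AR-GAL4, co-stimulated with 3 nM 6-alpha-fluorotestosterone.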
# [16] = biological target: zebrafish Estrogen Receptor (ESR1), esr1 (gene 259252) (UniProt P57717); assay: ATG_zfER1_XSP1: Attagene TRANS-FACTORIAL Multi-Species (XSP1) HepG2 Assay for zebrafish Estrogen Receptor (ESR1) (AID 2283772)
# Summary of the method: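 Reporter mRNA induction, gauged via RT-PCR/capillary electrophoresis fluorescence relative to DMSO controls, in HepG2 cells transiently carrying GAL4-UAS reporter units; 24 h dosing.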
# [17] = test system: zebrafish Estrogen Receptor (ESR2B), gene 317733; assay: ATG_zfER2b_XSP1: Attagene TRANS-FACTORIAL Multi-Species (XSP1) HepG2 Assay for zebrafish Estrogen Receptor (ESR2B) (AID 2283773)
# Summary of the method: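 Human hepatoma HepG2, transiently transfected with multi-reporter units; exogenous zebrafish ESR2B-Gal4 activity measured. Exposure 24 h alongside 3 nM 6-alpha-fluorotestosterone to partly stimulate AR.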
# [18] = test system: frog Estrogen Receptor (ESR2), gene 100174814; assay: ATG_frER2_XSP1: Attagene TRANS-FACTORIAL Multi-Species (XSP1) HepG2 Assay for frog Estrogen Receptor (ESR2) (AID 2283774)
# Summary of the method: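 Multiplexed TRANS-format reporter assay in human hepatoma HepG2: chimeric nuclear receptor-Gal4 activity reported as mRNA induction at 24 h, detected by fluorescent RT-PCR products on capillary electrophoresis and fitted upward from DMSO baseline.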
# [19] = test system: Thyroperoxidase (TPO), gene 445522; assay: CCTE_Simmons_GUA_TPO: CCTE's Guaiacol Assay for Thyroperoxidase (TPO) Inhibition, Simmons Lab (AID 2283750)
# Summary of the method: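 Porcine thyroid microsomes (25 ug) in 200mM potassium phosphate, preincubated 30 s at 37C with compound (8 concentrations, 5 nM–87.5 uM) and 35mM guaiacol; 1mM H2O2 starts reaction. Absorbance change at 450nm over first 80 s; loss of signal versus DMSO, three replicates.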
# Chain of Luciferin 4-monooxygenase (Photinus pyralis) (P08659 whole entry, looked up): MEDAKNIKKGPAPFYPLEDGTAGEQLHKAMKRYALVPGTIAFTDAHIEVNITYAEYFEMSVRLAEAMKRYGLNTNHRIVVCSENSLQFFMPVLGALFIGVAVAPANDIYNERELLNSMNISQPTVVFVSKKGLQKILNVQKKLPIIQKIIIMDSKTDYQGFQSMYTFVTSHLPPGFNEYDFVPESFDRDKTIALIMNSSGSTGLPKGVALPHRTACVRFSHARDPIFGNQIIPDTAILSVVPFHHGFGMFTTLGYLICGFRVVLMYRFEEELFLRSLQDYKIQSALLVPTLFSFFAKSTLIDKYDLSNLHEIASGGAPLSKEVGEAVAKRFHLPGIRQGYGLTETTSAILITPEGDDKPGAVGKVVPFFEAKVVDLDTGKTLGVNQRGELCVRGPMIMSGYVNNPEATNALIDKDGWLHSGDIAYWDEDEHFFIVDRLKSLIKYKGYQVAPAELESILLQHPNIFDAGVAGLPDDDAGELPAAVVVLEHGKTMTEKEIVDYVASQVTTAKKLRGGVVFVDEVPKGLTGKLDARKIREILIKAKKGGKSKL
# Chain of zebrafish Estrogen Receptor (ESR1), esr1 (gene 259252) (P57717 whole entry, looked up, the tested form may be a part): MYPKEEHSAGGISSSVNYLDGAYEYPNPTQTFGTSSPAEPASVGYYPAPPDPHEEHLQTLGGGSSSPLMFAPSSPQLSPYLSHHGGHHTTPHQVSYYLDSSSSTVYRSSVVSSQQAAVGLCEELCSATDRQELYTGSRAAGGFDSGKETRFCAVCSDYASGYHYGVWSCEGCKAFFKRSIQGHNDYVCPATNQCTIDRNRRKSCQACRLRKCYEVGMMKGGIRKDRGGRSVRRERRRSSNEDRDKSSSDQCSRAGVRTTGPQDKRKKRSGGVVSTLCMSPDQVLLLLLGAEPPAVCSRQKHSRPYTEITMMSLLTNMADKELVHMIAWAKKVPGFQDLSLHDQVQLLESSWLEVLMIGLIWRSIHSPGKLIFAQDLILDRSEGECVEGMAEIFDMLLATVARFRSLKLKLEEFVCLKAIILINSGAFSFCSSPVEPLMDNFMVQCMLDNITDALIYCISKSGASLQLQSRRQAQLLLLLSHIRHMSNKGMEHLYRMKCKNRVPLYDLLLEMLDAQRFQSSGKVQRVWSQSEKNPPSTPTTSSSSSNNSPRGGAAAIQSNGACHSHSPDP
compound,measurement,setting,value
CN1CCN(Cc2cc(-c3ccc4[nH]c(=O)oc4c3)co2)[C@@H](c2ccc(F)cc2)C1,AC50,[1],5 µM (active)
same,AC50,[2],5 µM (active)
same,outcome,[3],inactive
same,outcome,[4],inactive
Nc1ccc2c(c1)C(=O)c1ccccc1C2=O,outcome,[3],inactive
same,outcome,[4],inactive
same,outcome,[5],inactive
same,AC50,[6],14.1 µM (active)
COC(=O)c1ccc(O)cc1,outcome,[1],inactive
same,outcome,[2],inactive
same,outcome,[3],inactive
same,outcome,[4],inactive
same,outcome,[7],inactive
same,outcome,[8],inactive
same,outcome,[9],inactive
same,AC50,[10],13.7 µM (active)
same,AC50,[11],18.1 µM (active)
same,AC50,[12],17.4 µM (active)
same,AC50,[13],14.8 µM (active)
same,outcome,[5],inactive
same,AC50,[6],12.7 µM (active)
C=CCOC(=O)c1ccccc1C(=O)OCC=C,AC50,[1],53.5 µM (active)
same,AC50,[2],41.3 µM (active)
same,outcome,[3],inactive
same,AC50,[4],37.4 µM (active)
same,outcome,[6],inactive
Cc1cc(NC(=O)C(=O)O)cc(C)c1Oc1ccc(O)c2c1CCC2,outcome,[1],inactive
same,outcome,[3],inactive
same,AC50,[4],0.216 µM (active)
same,outcome,[7],inactive
same,outcome,[8],inactive
same,outcome,[9],inactive
same,outcome,[10],inactive
same,AC50,[14],79.3 µM (active)
same,outcome,[6],inactive
Cc1nc(-c2ccc3c(c2)CCN(CCC2CCC(NC(=O)/C=C/c4ccc(F)cc4)CC2)CC3)no1 (stereo not given),outcome,[1],inactive
same,outcome,[3],inactive
same,outcome,[4],inactive
same,outcome,[5],inactive
same,AC50,[6],16.8 µM (active)
COc1ccc(S(=O)(=O)N2C(=O)[C@@](c3ccccc3OC)(N3C[C@H](O)C[C@H]3C(=O)N(C)C)c3cc(Cl)ccc32)c(OC)c1,outcome,[1],inactive
same,outcome,[2],inactive
same,AC50,[3],3.43 µM (active)
same,outcome,[4],inactive
same,AC50,[5],20.3 µM (active)
same,AC50,[6],20.5 µM (active)
COc1ccc(C)cc1N,outcome,[3],inactive
same,outcome,[4],inactive
same,outcome,[14],inactive
same,outcome,[5],inactive
same,outcome,[6],inactive
CCCCOC(=O)CCCCCCCCC(=O)OCCCC,outcome,[4],inactive
CC(C)(C)c1cc(O)c(C(C)(C)C)cc1O,AC50,[4],40.5 µM (active)
same,outcome,[14],inactive
same,outcome,[15],inactive
same,outcome,[16],inactive
same,AC50,[17],186 µM (active)
same,outcome,[18],inactive
same,AC50,[5],66.3 µM (active)
same,outcome,[6],inactive
Cc1ccccc1Cl,outcome,[4],inactive
O=[N+]([O-])C(CO)(CO)CO,outcome,[4],inactive
O=C(OCCCCCOC(=O)c1ccccc1)c1ccccc1,outcome,[3],inactive
same,outcome,[4],inactive
same,AC50,[5],90.1 µM (active)
same,AC50,[6],77.9 µM (active)
Nc1nc(N)c2nc(CNc3ccc(C(=O)N[C@@H](CCC(=O)O)C(=O)O)cc3)cnc2n1,outcome,[4],inactive
same,outcome,[14],inactive
same,outcome,[5],inactive
CCCCCCCCCCCCCCCC,outcome,[4],inactive
CC(=O)Oc1ccccc1C(=O)O,outcome,[4],inactive
same,outcome,[5],inactive
same,outcome,[6],inactive
CNC(=O)[C@H]1O[C@@H](n2cnc3c(NCc4cc(Cl)ccc4OCc4cc(C)no4)ncnc32)[C@H](O)[C@@H]1N,outcome,[4],inactive
same,outcome,[14],inactive
same,outcome,[5],inactive
same,outcome,[6],inactive
FC(F)(F)C(F)(F)C(F)(F)C(F)(F)C(F)(F)C(F)(F)CCI,outcome,[4],inactive
same,outcome,[5],inactive
same,outcome,[6],inactive
Cc1ccc(N(C)C)cc1,outcome,[4],inactive
same,AC50,[19],95.1 µM (active)
same,outcome,[14],inactive
same,outcome,[5],inactive
same,outcome,[6],inactive
c1cc(-c2ccncc2)ccn1,outcome,[3],inactive
same,outcome,[4],inactive
same,outcome,[5],inactive
same,outcome,[6],inactive
CC1(C)NC(=O)NC1=O,outcome,[4],inactive
same,outcome,[5],inactive
same,outcome,[6],inactive
CCCCN(CCCC)CCCC,outcome,[4],inactive
Cc1cc(=O)[nH]c(=S)[nH]1,outcome,[4],inactive
same,AC50,[19],7.71 µM (active)
same,AC50,[14],53.8 µM (active)
same,outcome,[5],inactive
same,AC50,[6],9.94 µM (active)
COc1cc(S(=O)(=O)O)c(C)cc1N=Nc1c(O)ccc2cc(S(=O)(=O)O)ccc12,outcome,[4],inactive
same,AC50,[14],10.7 µM (active)
same,outcome,[6],inactive
Cc1ccc(C)c(O)c1C,outcome,[4],inactive
same,outcome,[19],inactive
same,outcome,[14],inactive
same,outcome,[5],inactive
same,outcome,[6],inactive
Nc1ccc(S(=O)(=O)c2ccc(N)cc2)cc1,outcome,[4],inactive
same,outcome,[14],inactive
same,outcome,[5],inactive
CN[C@H]1CC[C@@H](c2ccc(Cl)c(Cl)c2)c2ccc(S(N)(=O)=O)cc21,outcome,[4],inactive
same,AC50,[14],10.7 µM (active)
same,AC50,[5],15.2 µM (active)
same,AC50,[6],15.7 µM (active)
Cc1cccc(C)c1O,outcome,[4],inactive
same,outcome,[19],inactive
same,outcome,[14],inactive
same,outcome,[6],inactive
Cc1nc(C)nc(N2C[C@@H](C)N(c3ccnc([C@@H](C)O)n3)[C@@H](C)C2)n1,outcome,[3],inactive
same,outcome,[4],inactive
same,outcome,[5],inactive
same,outcome,[6],inactive
CC1(C)CC(N=C=O)CC(C)(CN=C=O)C1 (stereo not given),AC50,[3],22.3 µM (active)
same,outcome,[4],inactive
same,AC50,[5],25.5 µM (active)
same,outcome,[6],inactive
CN1CCCC1=O,outcome,[4],inactive
same,outcome,[14],inactive
same,outcome,[5],inactive
same,outcome,[6],inactive
CC(=O)C(C)=CC1C(C)=CCCC1(C)C (stereo not given),outcome,[4],inactive
same,outcome,[5],inactive
same,AC50,[6],9.92 µM (active)
CCCCCCCCCCC,outcome,[4],inactive
same,outcome,[5],inactive
CCOC(=O)CCC(=O)OCC,outcome,[4],inactive
Oc1ccc2c(c1)OC[C@@H](N1CCC(O)(c3ccc(F)cc3)CC1)[C@H]2O,outcome,[3],inactive
same,outcome,[4],inactive
same,outcome,[5],inactive
same,outcome,[6],inactive
COc1cc(C=O)ccc1O,AC50,[4],69.8 µM (active)
CCNc1cccc(C)c1,outcome,[4],inactive
same,outcome,[19],inactive
same,outcome,[14],inactive
same,outcome,[5],inactive
same,outcome,[6],inactive
